M18AAP inhibitor = PfM18AAP inhibitors, malaria aminopeptidase, primary screen, biochemical, QFRET, recombinant enzyme; 1.2% of 290,000 active; H-Glu-NHMec fluorogenic cleavage; inhibition, % at 7.35 µM;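 active means inhibition above the campaign mean inhibition over all tested compounds plus 3 SD, cut at about 28% in these data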
ALR H2O2 inh = inhibitors of human ALR sulfhydryl oxidase, primary screen, biochemical, H2O2 detection, HRP-luminol luminescence, single point; FAD-linked sulfhydryl oxidase ALR (Homo sapiens), P55789; purified ALR, DTT oxidation; inhibition, % (test concentration not listed); 3.8% of 290,000 active; AID 485317, 2010;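 active means mean replicate inhibition above about 79%, with every replicate also reaching it, limit read from the data; inconclusive means only one of the two criteria met; inactive means mean below limit and not every replicate reaching it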
Target sequence (P55789 whole entry, looked up): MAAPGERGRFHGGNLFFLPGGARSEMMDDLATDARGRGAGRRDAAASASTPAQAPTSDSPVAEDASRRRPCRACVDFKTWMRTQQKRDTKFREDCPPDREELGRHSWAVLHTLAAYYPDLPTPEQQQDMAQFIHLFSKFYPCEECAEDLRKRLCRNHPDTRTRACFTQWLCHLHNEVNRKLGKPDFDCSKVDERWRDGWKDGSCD
IDE inh = human IDE inhibitors in live cells, primary screen, fluorescence polarization, HEK cells, FAbetaB substrate; Insulin-degrading enzyme (Homo sapiens), P14735; FAbetaB cleavage; inhibition, % at 5.59 µM; 0.41% of 320,000 active;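 active means percent inhibition above the average of all tested compounds plus 3 SD, set per screening campaign, cut at about 16% in these data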;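 further: IDE supplied by intact live HEK cells; FP after avidin binding of uncleaved biotin substrate so inhibition keeps polarization high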
PolyA inh = polyadenylation inhibitors in yeast reporter cells, primary screen, luminescence, S. cerevisiae. S. cerevisiae SKY197-pL101 polyadenylation reporter, beta-gal luminescence; efflux-impaired pdr1/pdr3 knockout yeast; score 100 = 6 SD above DMSO. activity score, % at 12 µM. 0.02% of 300,000 active;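 active means lowest replicate activity score at least 50, where 100 means six control SD above control mean; inconclusive means lowest score under 50 but half or more replicates reach 50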;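 further: yeast exposed to compound for 9 h at 30 °C; higher score means more reporter readthrough which indicates perturbed polyadenylation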
IDE cell activ = human IDE activators in live cells, primary screen, fluorescence polarization, HEK cells, FAbeta-B substrate | Insulin-degrading enzyme (Homo sapiens), P14735 | FAbeta-B cleavage; 0% vehicle, 100% cell-free pure enzyme wells | activation, % at 5.96 µM | 0.073% of 340,000 active;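 active means activation above the mean of all tested compounds plus 3 SD, set per screening campaign, cut at about 17% in these data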
CaV13 FRET inh = Primary screen for inhibitors of IQ motif and Ca2+-dependent inactivation inhibitor domain binding in CACNA1D, Förster resonance energy transfer in living cells, … | inhibition, % at 12.3 µM | 0.098% of 340,000 active | AID 743397 | HEK cells, CFP/YFP FRET ICDI-IQ, plate reader, 10 min; percent FRET-ratio fall versus neutral wells;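 active means mean replicate inhibition of at least 30% and at least 1% of replicates passing that level; inconclusive means only one of the two criteria is met; inactive means neither criterion is met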
Each line names hits and unclear results; the compound was inactive in the other large screens. Sampled rows, rich in hits. Any-hit rate of the full collection: about 4.1%.

O=C(NCc1cccnc1)C(=O)NCC(c1ccco1)N1CCN(c2ccccc2)CC1 (stereo unspecified)	ALR H2O2 inh 98
CC1=C(C(=O)N(C(C)C)C(C)C)CC(CC(=O)NCCCN(C)C)C(=O)N1CCCN1CCCC1=O (stereo unspecified)	none (no result: M18AAP inhibitor, ALR H2O2 inh, IDE inh, PolyA inh, IDE cell activ)
CCN(CC)c1ccc(NC(=O)c2c(OC)cccc2OC)c(C)c1	ALR H2O2 inh 99
O=C1C2C3C=CC(C3)C2C(=O)N1CNc1ccc(O)cc1 (stereo unspecified)	ALR H2O2 inh 99 (no result: M18AAP inhibitor, IDE cell activ, CaV13 FRET inh)
CCCC[C@@H]1C=C(C(=O)O)[C@H](c2ccc3c(c2)OCO3)N1S(=O)(=O)c1ccc(C)cc1	none (no result: M18AAP inhibitor, ALR H2O2 inh, PolyA inh)
CC1CCc2nc(/C(C#N)=C/c3cccnc3)sc2C1 (stereo unspecified)	ALR H2O2 inh 97.0
COc1cccc(C(=O)Nc2cccc3cccnc23)c1OC	none (no result: CaV13 FRET inh)
O=C1CSC(c2ccc([N+](=O)[O-])cc2)N1c1ccccc1 (stereo unspecified)	ALR H2O2 inh 98.1
O=C(CCC1CCCC1)c1c(O)c2ccccc2oc1=O	ALR H2O2 inh 93.2
O=C(c1cnn(C(=O)c2ccco2)c1)c1cc(Cl)cc(Cl)c1O	none (no result: M18AAP inhibitor, PolyA inh)
Cc1ccc(C)c(N2CCN(C(=O)c3ccc(N4CCCC4=O)cc3)CC2)c1	none (no result: CaV13 FRET inh)
CC1CCN(S(=O)(=O)c2ccc(C(=O)NCc3cccnc3)cc2)CC1	none (no result: CaV13 FRET inh)
O=c1c2c3c(sc2n2c(=S)[nH]nc2n1-c1ccccc1)CCC3	none (no result: IDE cell activ)
CCN(c1ccc(NC(=O)COC(=O)c2cc3ccccc3oc2=O)cc1)C(C)C	none (no result: ALR H2O2 inh)
COC(=O)c1ccc(CSc2nc3ccccc3c(=O)n2CC(C)C)o1	none
O=C1NC[C@@H](CCCCN2C[C@H](Cc3ccccc3)N(Cc3ccccc3)C(=O)C2=O)N(Cc2ccccc2)C1=O	none (no result: M18AAP inhibitor, ALR H2O2 inh, IDE inh, PolyA inh, IDE cell activ)
Cc1cc(C(=O)COC(=O)/C=C/c2ccco2)c(C)n1C	none (no result: M18AAP inhibitor, PolyA inh)
COc1ccc([N+](=O)[O-])cc1NC(=O)c1ccccc1N(C)S(C)(=O)=O	none
Cc1csc(N/N=C/c2ccccc2F)n1	none
O=C(c1ccc(S(=O)(=O)N2CCCCC2)cc1)N1CCN=C1SCc1cccnc1	none (no result: ALR H2O2 inh, PolyA inh)
COc1ccc(OCC(O)Cn2c(N)nc3c2c(=O)[nH]c(=O)n3C)cc1 (stereo unspecified)	none (no result: ALR H2O2 inh)
Fc1ccc2[nH]c3c(NCCN4CCOCC4)ncnc3c2c1	none (no result: CaV13 FRET inh)
O=C(CN1CCN(c2ccc(O)cc2)CC1)NCC(=O)Nc1ccc(F)c(F)c1F	ALR H2O2 inh 92 (no result: M18AAP inhibitor, PolyA inh)
Cc1ccc(CC(=S)N2CCOCC2)cc1	M18AAP inhibitor 29
CCOC(=O)/C=C1/SCC(=O)N1CC(=O)Nc1cccc(F)c1	none (no result: M18AAP inhibitor, PolyA inh)
COc1cc(/C=C2\SC(=S)N(c3cccnc3)C2=O)ccc1O	IDE inh 45
O=C(NCC(c1cccnc1)N1CCN(c2ccccc2)CC1)c1ccco1 (stereo unspecified)	ALR H2O2 inh 99
C=C(C)C(=O)Nc1ccc(OC(F)(F)C(F)F)c(NC(=O)C(=C)C)c1	none
CC(C)c1ccccc1NC(=S)NCCCn1ccnc1	ALR H2O2 inh 87.0
CC(=O)Oc1ccc2nc(-c3ccc(Br)o3)oc(=O)c2c1	ALR H2O2 inh 80.0
CC(C)NC(=O)CSc1nnc(CNC(=O)OC(C)(C)C)n1C	none
COc1cccc(N2CCN(C(=O)c3ccc(CS(=O)c4ccc(Cl)cc4)o3)CC2)c1 (stereo unspecified)	ALR H2O2 inh 88
COc1ccc(OCc2nc3ccccc3[nH]2)cc1	none (no result: CaV13 FRET inh)
Cc1ccc(C(=O)NCC(=O)OCC(=O)N(CC(C)C)c2c(N)n(Cc3ccccc3)c(=O)[nH]c2=O)cc1	none (no result: M18AAP inhibitor, ALR H2O2 inh)
COc1cc(C(=O)OCCN2CCOCC2)ccc1O	ALR H2O2 inh 96.4 (no result: CaV13 FRET inh)
O=C(Nc1ccc(N2CCCCCC2)cc1)c1cccc(S(=O)(=O)N2CCOCC2)c1	none (no result: M18AAP inhibitor, PolyA inh)
COc1ccc(/C=N/NC(=O)CCc2c(C)n[nH]c2C)cc1O	ALR H2O2 inh 99
CCC(Sc1nc(-c2ccccc2)c(-c2ccccc2)[nH]1)C(=O)O (stereo unspecified)	ALR H2O2 inh 82
COCCNc1nc(NCCN2CCNC2=O)c2sc(-c3ccccc3)cc2n1	none (no result: M18AAP inhibitor, ALR H2O2 inh, IDE inh, PolyA inh, IDE cell activ)
O=C(CSc1nnc(-c2ccccc2)n1Cc1ccco1)Nc1ccc2c(c1)OCCO2	none
COC(=O)CCSCC(=O)Nc1ccc(C)c(S(=O)(=O)N2CCCCC2)c1	ALR H2O2 inh 99
CCOC(=O)C1=C(C)NC(=O)/C1=C\N(C)C	none
Nc1cc(-c2ccc(Cl)cc2)nn1-c1ccccc1	none
FC(F)(F)C1=CC(c2ccc(Br)cc2)=NCCN1	ALR H2O2 inh 100
NS(=O)(=O)c1ccc(CNC(=O)Cc2ccc(S(=O)(=O)N3CCOCC3)s2)cc1	none (no result: M18AAP inhibitor, ALR H2O2 inh)
O=C(CSc1nc(=O)n(CCN2CCOCC2)c2c1CCC2)Nc1ccc(OC(F)(F)F)cc1	ALR H2O2 inh 97 (no result: M18AAP inhibitor)
CCCOc1ccc(-c2csc(N)n2)cc1[N+](=O)[O-]	ALR H2O2 inh 99
CCOc1ccc2nc(N3CCC(C(=O)N4CCN(C5CCCCC5)CC4)CC3)sc2c1	none
CCOc1ccc(NC2CCCCC2NS(=O)(=O)c2ccccc2)cc1 (stereo unspecified)	ALR H2O2 inh 92
O=c1c2ccccc2sn1-c1ccc(S(=O)(=O)N2CCCCC2)cc1	none
COc1ccc(NS(=O)(=O)c2ccc3nc(COc4ccc(C#N)cc4)[nH]c3c2)cc1	ALR H2O2 inh 98
CC(C)Oc1ccccc1OC1(C)CCN(Cc2ccc(OC(F)(F)F)cc2)C1 (stereo unspecified)	none (no result: M18AAP inhibitor, ALR H2O2 inh, IDE inh, PolyA inh, IDE cell activ)
CC1(C(=O)O)Sc2[nH]c(=O)sc2C2c3ccccc3OC(=O)C21 (stereo unspecified)	M18AAP inhibitor 30
O=C(COC(=O)c1cc([N+](=O)[O-])ccc1N1CCOCC1)NC1CCCCC1	none (no result: M18AAP inhibitor)
Cn1cc(CCC(=O)N2CCCC(Nc3ccc(F)cc3)C2)cn1 (stereo unspecified)	ALR H2O2 inh inconclusive
O=C(NC(=S)NC(=O)c1ccccc1F)c1ccccc1F	ALR H2O2 inh 89
CCNC(=O)c1ccccc1SCC(=O)Nc1ccc(F)cc1	none
COc1ccc(N2CCN(C(=O)CCNC(=O)Cn3ccc4ccccc4c3=O)CC2)cc1	ALR H2O2 inh 85
O=C(CSC1CC(=O)N(c2ccc(C(=O)O)cc2)C1=O)Nc1ccc(Cl)cc1 (stereo unspecified)	ALR H2O2 inh 98

Source: PubChem
